# Assay outcomes: PubChem, National Center for Advancing Translational Sciences (NCATS)
# Sfp PPTase inh: Sfp phosphopantetheinyl transferase inhibition; Biochemical Sfp PPTase activity, qHTS; Potency, µM, for inactives: largest response in the series, negative = inhibition, actives largely listed as inhibitors; 3.5% of 310,000 active; AID 1490;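 further: the enzyme is Sfp with the accession as filed and its product quenches rhodamine fluorescence; 0% = enzyme reaction without inhibitor and -100% = no enzyme wells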
#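 After 15 min at room temperature with compound, 15 nM Sfp received 5 uM rhodamine-CoA plus 12.5 uM BHQ-2-ybbR (50 mM Hepes pH 7.6, 10 mM MgCl2). Rate came from the fluorescence difference over 30 min, ex 525/em 598 nm.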
# G9a block: G9a (human) methyltransferase inhibition. 8.8% of 350,000 active. Q96KQ7. Potency, µM (top dose mostly 102 µM), for inactives: top-dose activity, negative = inhibition, actives largely listed as inhibitors. G9a H3K9 monomethylation, AlphaScreen, 2 h; further: on the % scale 0 is the no-effect control and ±100 the full control effect; nearly all actives have a fitted effect of over 75% in size
# Target sequence (Q96KQ7 913-1193 limits assumed): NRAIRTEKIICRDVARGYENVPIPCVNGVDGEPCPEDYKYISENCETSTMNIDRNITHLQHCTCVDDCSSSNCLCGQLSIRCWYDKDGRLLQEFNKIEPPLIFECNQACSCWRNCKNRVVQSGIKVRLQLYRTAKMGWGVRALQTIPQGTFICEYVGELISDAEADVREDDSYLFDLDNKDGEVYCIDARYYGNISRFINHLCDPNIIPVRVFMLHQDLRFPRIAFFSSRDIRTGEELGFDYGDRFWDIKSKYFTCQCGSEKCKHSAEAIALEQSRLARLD
#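 G9a (20 nM) was preincubated 15 min with compound, then reacted 2 h at room temperature with 500 nM biotin-H3K9 peptide and 20 µM SAM. Monomethyl-H3K9 detected by AlphaScreen using anti-H3K9me1 antibody.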
# HP1b chromo inh: HP1-beta chromodomain-methylated histone interaction inhibition; AlphaScreen HP1-beta / biotin-H3K9me3 peptide binding; 0.56% of 390,000 active; P83916; AID 540317; Potency, µM (highest dose often 114 µM), inactives show top-dose activity change, negative = inhibition, actives largely listed as inhibitors; further: nearly all actives have a fitted effect of over 70% in size
# Target sequence (P83916 whole entry, looked up): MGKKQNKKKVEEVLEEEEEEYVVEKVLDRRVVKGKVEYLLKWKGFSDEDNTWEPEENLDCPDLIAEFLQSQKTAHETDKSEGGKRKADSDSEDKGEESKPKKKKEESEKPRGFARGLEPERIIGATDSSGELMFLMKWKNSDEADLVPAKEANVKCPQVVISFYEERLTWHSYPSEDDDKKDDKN
#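 AlphaScreen: HP1-beta (50 nM) preformed 30 min with biotin-H3(1-18)K9me3 peptide (50 nM) in PBS pH 7.4, 0.01% Tween-20. Compound added for 30 min at RT, then streptavidin donor/nickel chelate acceptor beads (10 ug/mL) for 30 min.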
# JMJD2A Tudor: JMJD2A Tudor domain (human) inhibition; O75164; AlphaScreen JMJD2A-Tudor / H3K4me3 peptide binding; Potency, µM (top dose mostly 114 µM), inactives show top-dose activity change, negative = inhibition, hits mostly inhibitors; 4.4% of 390,000 active; AID 504339; further: on the % scale 0 is the no-effect control and ±100 the full control effect; nearly all actives have a fitted effect of over 50% in size
# BAZ2B block: inhibitors of human BAZ2B bromodomain. Potency, µM (series often up to 114 µM), without a hit: top-dose activity change, negative = inhibition, actives largely listed as inhibitors. AlphaScreen BAZ2B-H3K14Ac peptide displacement. Q9UIF8. AID 504333. 4.4% of 360,000 active; further: on the % scale 0 is the no-effect control and ±100 the full control effect; nearly all actives have a fitted effect of over 60% in size
#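 AlphaScreen luminescence quantifies BAZ2B engagement of H3K14Ac peptide; the protein and biotinylated peptide are both at 50 nM final, buffer PBS pH 7.4 with 0.01% Tween-20, all steps at room temperature.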
# * marks the source's active call; other numbers are inactive results; ? = inconclusive; nt = no result shown; ! = not active in a repeat; [ ] = another dose, or the depositor's remark. Rows were chosen to be rich in hits. Some 12% of all compounds tested hit in one or more screens of this group. The call rests on the fitted dose curve; in most records, active means well fitted curve in the direction sought with a large enough effect; inconclusive means small, poorly fitted or top-dose-only effect, or another doubt; inactive means no such curve, though single readings can be large; an effect the other way counts as inactive or inconclusive. Potency means the concentration at half of the fitted maximal effect.
SMILES,Sfp PPTase inh,G9a block,HP1b chromo inh,JMJD2A Tudor,BAZ2B block
O=C1c2ccc(-c3ccc(F)cc3OCc3ccccc3)cc2S(=O)(=O)c2cccc(C(=O)N3CCCC3)c21,nt,21%[2.33 µM],9%,?,?
O=C(c1ccc2c(c1)OCO2)N1CCCN(C(=O)c2ccc3c(c2)OCO3)CC1,28%,-2%[12.7 µM],12%,-10%,1%
O=C(NCCCn1ccnc1)/C(=C/c1ccco1)NC(=O)c1ccco1,12%,-31%,?,?,-36%
COc1ccc(C(=O)Nc2nc(-c3nnn(-c4cc(OC)ccc4OC)c3C)ns2)cc1,nt,-1%[59 µM],28%,-16%,1%
COC(=O)CN1C(=O)C(C)(C)c2cc(S(=O)(=O)NCc3ccc(Cl)cc3)ccc21,nt,3%[59 µM],27%[57 µM],-6%,1%
CCC(C)NC(=O)CN1C(=O)c2cccc3cccc1c23 (stereo not drawn),4%,12%,35%,-11%,-2%
NC(=O)CCCCn1ccc(NC(N)=NCC(F)(F)F)n1,8%,31%[59 µM],nt,nt,nt
CCOC(=O)c1sc(NC(=O)c2cc(-c3cccc(O)c3)on2)c(C(=O)OCC)c1C,10%,-4%,52%,-17%,4%
N#CCCSc1ccccc1NC(=O)c1cc(=O)c2ccccc2o1,22µM*,20µM*,16%,-21%,-18%
COc1cc(N2Cc3ccccc3C2)ccc1C=O,-4%,32µM*,10%,-23%,-2%
COc1ccc(S(=O)(=O)Nc2c(F)cccc2F)cc1,14%,-4%,50µM*,25µM*,-14%
c1cncc(-c2nc(NCc3cccs3)c3ccccc3n2)c1,79µM*!,1%[0.501 µM],30%,-20%,-7%
CCCCNCCCOc1cccc(Cl)c1,9%,24%[12.7 µM],18%,-6%,6%
NCCCCC(N)C(=O)NC(Cc1ccc(O)cc1)C(=O)NC(CCCCN)C(=O)O (stereo not drawn),12%,nt,nt,nt,nt
O=C1CCC/C1=C/Nc1cccc(F)c1,-8%,nt,-11%,50µM*,-21%
CCOC(=O)/C=C1\CC(C(=O)OCC)Oc2ccccc21 (stereo not drawn),4%,62%,44%,9%,nt
CCC1=C2CC[C@H]3C(=O)N(C)C(=O)[C@H]3[C@H]2[C@@]2(C)C(=NCC(=O)OC)OC(=O)N2C1=O,15%,nt,nt,nt,nt
COc1ccccc1CNC(=O)c1ccc2c(c1)nc(C)n2-c1cccc(C)c1,nt,-16%[59 µM],-15%,-29%,-35%
CC1CCCN(C(=O)NC2CC(=O)N(c3ccc4c(c3)OCCO4)C2)C1 (stereo not drawn),nt,-9%,39%,-3%,8%
Cc1nonc1NC(=O)CSc1nnc(-c2ccoc2C)n1CC(C)C,-21%,?,45%,-6%,-29%
O=C(COC(=O)c1ccccc1[N+](=O)[O-])Nc1cccnc1Cl,nt,11%,9%,-11%,11%
C=CCNc1nnc(SCC(=O)N2CCC(C(N)=O)CC2)s1,nt,5%[0.501 µM],12%,-16%,-3%
Nc1cccc(C2=Nc3cccc4cccc(c34)N2)c1,16%,25µM*,20%,-3%,-6%
CCn1c(-c2csc3ccccc23)n[nH]c1=S,-5%,2.2µM*,-19%,13µM*,-28%
N/C(=N\OS(=O)(=O)c1ccc(Cl)cc1)c1ccccn1,-21%,2µM*,56%,25µM*,25µM*
SMILES,Sfp PPTase inh,G9a block,HP1b chromo inh,JMJD2A Tudor,BAZ2B block
Cc1cccc(NC(=S)N2CCN(S(=O)(=O)c3ccccc3)CC2)c1,4%,?,30%,-19%,-23%
CC(C)c1ccc2c(c1)C(c1cccs1)=NNC(c1ccncc1)=N2,-1%,28µM*,13%,-33%,?
Cc1ccc(Cn2c(CO)cnc2SCC(=O)Nc2ccc(C)c(Cl)c2)cc1,nt,?,-22%[57 µM],-20%,?
Cc1ccc(NC(=S)NC(=O)c2ccccc2)cc1NC(=S)NC(=O)c1ccccc1,25µM*,?,-5%,-27%,-26%
CCOc1cc(CNCCc2ccc(S(N)(=O)=O)cc2)ccc1OCc1ccccc1,11µM*,10%,24%,-6%,?
COC(=O)Nc1ccc(S(=O)(=O)N2CCC(C)CC2)cc1,9%,17%[12.7 µM],18%,-9%,11%
Cc1cc(C(=O)CSc2ccc(F)cc2)cc(C)c1OC(=S)N(C)C,-18%,6%,48%,8%,?
COc1cc(-c2nn3c(COc4ccccc4)nnc3s2)cc(OC)c1OC,56µM*,5µM*,?,-20%,-2%
Cc1ccc(Nc2ncccc2C(N)=O)cc1[N+](=O)[O-],-11%,35µM*,-12%,-15%,-30%
CCC1(c2ccc(F)cc2)NC(=O)N(CC(=O)Nc2cccc(S(=O)(=O)N3CCOCC3)c2)C1=O (stereo not drawn),nt,nt,25%,-15%,nt
O=C(/C=C/c1ccccn1)c1cc(Cl)cc(Cl)c1O,-4%,50µM*,16%,-1%[11.4 µM],-35%
Cn1nnnc1SCC1=C(C(=O)O)N2C(=O)[C@@H](NC(=O)[C@H](O)c3ccccc3)[C@H]2SC1,?,13µM*,?,22µM*,50µM*
Cc1ccc(-c2nnc(Nc3cccc(Cl)c3)c3ccccc23)cc1S(=O)(=O)N1CCN(C)CC1,nt,7.9µM*,6%,?,?
O=C1c2oc3ccccc3c(=O)c2C(c2cccs2)N1CCCN1CCOCC1 (stereo not drawn),?,40µM*,31%,-22%,?
O=C(c1cc(=O)[nH]c2ccccc12)N(Cc1nnc(-c2ccccc2Cl)o1)C1CC1,nt,50µM*,43%,-7%,8%
C=CCNC(=S)Nc1cccc2ccccc12,79µM*,45µM*,17%,-9%,-18%
O=C(O)c1ccn[nH]1,nt,nt,-2%,45µM*,nt
Cc1cccc(C)c1OCC(=O)N/N=C/C=C/c1ccco1,-21%,32µM*,38%,-29%,-18%
O=c1[nH]c(=S)[nH]c2c1C(c1cc([N+](=O)[O-])c(N3CCOCC3)cc1N1CCOCC1)O2 (stereo not drawn),2%,45µM*,12%,-35%,-16%
O=C(Nc1cc(-c2nc3ccccc3o2)ccc1Cl)c1ccc(Br)o1,nt,4%[59 µM],12%,3%,2%
CC(=O)Oc1cccc(N2C(=O)C3CC=CCC3C2=O)c1 (stereo not drawn),13%,50%[12.7 µM],26%,-8%,-3%
COc1cc(NC(=S)N2CCCC(CO)C2)c(OC)cc1Cl (stereo not drawn),40µM*,45µM*,4%,-6%,-5%
O=C(COc1ccc2oc3c(c2c1)CCCC3)Nc1ccc(Br)cc1,nt,?,21%,-14%,4%
